Measured values taken from the supplement of paper PMC10849652.
Of roughly 8,800 targets only a part is listed; those with a hit were picked by preference. About 0.5% of all pairs of compound and target were hits.

What was measured:
Test in all cases: log2 fold change, soluble protein after heating vs DMSO (PISA); higher = thermal stabilisation; K562 lysate, 10 uM; active = over 0.2 and 3.5 SD of the protein, either way, in both replicates (recomputed)
[1] = compound: C#Cc1cccc(Nc2ncnc3cc(OCCOC)c(OCCOC)cc23)c1 [erlotinib]
How it was run: (§1)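 Pellets of K562 cells were dounce-homogenised in PBS pH 7.4 with 1 mM MgCl2, and the crude extract was held at 1 mg/mL protein for a 30 min treatment with 10 μM compound. Aliquots were heated for 3 min over 48°C-58°C and pooled before NP-40 was added to 0.5% at 4°C. The supernatant from 21,000xg for 90 min was quantified by TMTpro 16plex LC-MS/MS with channel sums equalised. Values are reported from duplicates as log-two fold change in thermal stability relative to solvent controls.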

[2] = compound: C/C(=N\NC(=O)C1=CC(=CC=C1)S(=O)(=O)N2CCOCC2)/C3=C(C=CC(=C3)Cl)O
How it was run: as §1

[3] = compound: C1=CC(=CC=C1C2=NC3=C(N2)C=C(C=C3)C(=O)N)OC4=CC=C(C=C4)Cl
How it was run: as §1

[4] = compound: C1=CC2=C(C=CC(=C2)/C=C\3/C(=O)NC(=NCC4=CC=CS4)S3)N=C1
How it was run: as §1

[5] = compound: C1=CC2=NC=CN=C2C=C1/C=C/3\C(=O)NC(=O)S3
How it was run: as §1

[6] = compound: C1=CC=C(C=C1)C2=NC(=C(N2)C3=CC=NC=C3)C4=CC(=C(C=C4)Cl)O
How it was run: as §1

[7] = compound: C1=CC=C2C(=C1)C3=NNC4=CC=CC(=C43)C2=O
How it was run: as §1

[8] = compound: C1CCN(C1)C(=O)NC2=CC=CC(=C2)NC3=NC=C(C(=N3)NCCC4=CN=CN4)Br
How it was run: as §1

[9] = compound: C1CN(CCC1(CC2=CC=C(C=C2)Cl)N)C3=NC=NC4=C3C=CN4
How it was run: as §1

[10] = compound: C1COCCN1CCN2C3=CC=CC=C3N=C2NC(=O)C4=CC(=CC=C4)[N+](=O)[O-] [IRAK-1-4 Inhibitor I]
How it was run: as §1

[11] = compound: C=CC(=O)N1CCC[C@@H](n2nc(-c3ccc(Oc4ccccc4)cc3)c3c(N)ncnc32)C1 [ibrutinib]
How it was run: as §1

[12] = compound: CC(=O)c1cnc2ccc(-c3cc(Cl)c(O)c(Cl)c3)nc2c1N[C@H]1CC[C@H](CN(C)C)CC1
How it was run: as §1

[13] = compound: CC(C)(C)Cn1c(N)nc2ccc(-c3[nH]c(C(C)(C)C)nc3-c3ccc(F)cc3)nc21 [ralimetinib]
How it was run: as §1

[14] = compound: CC(C)(O)CC(=O)NCCn1ccc2ncnc(Nc3ccc(Oc4cccc(C(F)(F)F)c4)c(Cl)c3)c21
How it was run: as §1

[15] = compound: CC(C)C1=C2N=C(C=C(N2N=C1)NCC3=CC=CC=C3)NCCCCCCN
How it was run: as §1

[16] = compound: CC1=C(C(CC(=O)N1)C2=CC=C(C=C2)C(F)(F)F)C(=O)NC3=C(C=C4C(=C3)C=NN4)F
How it was run: as §1

[17] = compound: CC1=C(C2=C(C=C1)C(=O)C3=CC=CC=C3N2CCCN)C
How it was run: as §1

[18] = compound: CC1=C(C=C(C=C1)NC(=O)C2=CC(=CC=C2)C(C)(C)C#N)NC3=CC4=C(C=C3)N=CN(C4=O)C
How it was run: as §1

[19] = compound: CC1=C(C=C(C=C1)NC(=O)C2=CC(=CC=C2)N(C)C)NC(=O)C3=CC=C(C=C3)O
How it was run: as §1

[20] = compound: CC1=CC=C(C=C1)SC2=C3C=C(SC3=CN=C2)C(=O)N
How it was run: as §1

Measured: log2 fold change

PUM1 isoform 3 (UniProt Q14671)
active: [18] -0.435
inactive: [1] -0.025 | [2] 0.051 | [3] 0.06 | [4] -0.028 | [5] 0.02 | [6] -0.052 | [7] -0.033 | [8] 0.01 | [9] 0.013 | [10] 0.011 | [11] -0.034 | [12] 0.009 | [13] 0.003 | [14] -0.031 | [15] -0.035 | [16] 0.032 | [17] 0.044 | [19] 0.049 | [20] 0.014

PIK3CB (UniProt P42338)
inactive: [1] -0.024 | [2] -0.014 | [3] -0.045 | [4] 0.159 | [5] 0.412 | [6] 0.019 | [7] 0.095 | [8] 0.002 | [9] 0.052 | [10] 0.037 | [11] -0.009 | [12] 0.388 | [13] -0.011 | [14] -0.005 | [15] -0.076 | [16] -0.003 | [17] 0.035 | [18] -0.012 | [19] 0.056 | [20] 0.018

PIK3R1 (UniProt P27986)
Sequence of UniProt P27986 (P27986 whole entry, looked up): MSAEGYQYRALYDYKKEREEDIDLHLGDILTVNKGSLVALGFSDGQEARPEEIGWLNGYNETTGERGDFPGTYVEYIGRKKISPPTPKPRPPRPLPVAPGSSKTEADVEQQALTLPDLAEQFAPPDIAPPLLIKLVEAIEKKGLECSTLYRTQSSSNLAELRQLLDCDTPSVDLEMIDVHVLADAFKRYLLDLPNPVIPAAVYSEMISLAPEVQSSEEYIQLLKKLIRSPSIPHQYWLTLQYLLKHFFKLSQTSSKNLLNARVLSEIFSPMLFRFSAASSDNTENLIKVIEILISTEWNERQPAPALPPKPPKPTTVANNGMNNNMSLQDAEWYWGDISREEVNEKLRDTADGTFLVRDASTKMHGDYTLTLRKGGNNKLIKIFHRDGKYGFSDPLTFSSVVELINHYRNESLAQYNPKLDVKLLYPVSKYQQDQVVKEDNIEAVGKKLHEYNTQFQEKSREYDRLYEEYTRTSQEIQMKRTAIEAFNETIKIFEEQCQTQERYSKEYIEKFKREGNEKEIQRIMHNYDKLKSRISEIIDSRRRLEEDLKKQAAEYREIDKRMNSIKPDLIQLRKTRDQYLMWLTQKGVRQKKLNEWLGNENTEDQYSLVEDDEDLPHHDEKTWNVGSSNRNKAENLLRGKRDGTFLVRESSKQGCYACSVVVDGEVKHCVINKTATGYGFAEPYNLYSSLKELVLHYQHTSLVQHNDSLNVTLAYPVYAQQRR
active: [5] 0.348
inactive: [1] -0.027 | [2] -0.4 | [3] 0.008 | [4] 0.069 | [6] 0.076 | [7] 0.089 | [8] -0.015 | [9] 0 | [10] 0.1 | [11] -0.018 | [12] 0.302 | [13] -0.003 | [14] -0.06 | [15] -0.008 | [16] -0.006 | [17] 0.027 | [18] -0.013 | [19] -0.006 | [20] 0.019

PWP1 (UniProt Q13610)
inactive: [1] -0.02 | [2] -0.025 | [3] 0.045 | [4] 0.057 | [5] 0.007 | [6] 0 | [7] 0.031 | [8] 0.008 | [9] -0.032 | [10] 0.005 | [11] 0.022 | [12] -0.017 | [13] 0.012 | [14] -0.011 | [15] -0.02 | [16] -0.053 | [17] -0.025 | [18] -0.009 | [19] 0.032 | [20] -0.001

PTK2B (UniProt Q14289)
Sequence of UniProt Q14289 (Q14289 whole entry, looked up): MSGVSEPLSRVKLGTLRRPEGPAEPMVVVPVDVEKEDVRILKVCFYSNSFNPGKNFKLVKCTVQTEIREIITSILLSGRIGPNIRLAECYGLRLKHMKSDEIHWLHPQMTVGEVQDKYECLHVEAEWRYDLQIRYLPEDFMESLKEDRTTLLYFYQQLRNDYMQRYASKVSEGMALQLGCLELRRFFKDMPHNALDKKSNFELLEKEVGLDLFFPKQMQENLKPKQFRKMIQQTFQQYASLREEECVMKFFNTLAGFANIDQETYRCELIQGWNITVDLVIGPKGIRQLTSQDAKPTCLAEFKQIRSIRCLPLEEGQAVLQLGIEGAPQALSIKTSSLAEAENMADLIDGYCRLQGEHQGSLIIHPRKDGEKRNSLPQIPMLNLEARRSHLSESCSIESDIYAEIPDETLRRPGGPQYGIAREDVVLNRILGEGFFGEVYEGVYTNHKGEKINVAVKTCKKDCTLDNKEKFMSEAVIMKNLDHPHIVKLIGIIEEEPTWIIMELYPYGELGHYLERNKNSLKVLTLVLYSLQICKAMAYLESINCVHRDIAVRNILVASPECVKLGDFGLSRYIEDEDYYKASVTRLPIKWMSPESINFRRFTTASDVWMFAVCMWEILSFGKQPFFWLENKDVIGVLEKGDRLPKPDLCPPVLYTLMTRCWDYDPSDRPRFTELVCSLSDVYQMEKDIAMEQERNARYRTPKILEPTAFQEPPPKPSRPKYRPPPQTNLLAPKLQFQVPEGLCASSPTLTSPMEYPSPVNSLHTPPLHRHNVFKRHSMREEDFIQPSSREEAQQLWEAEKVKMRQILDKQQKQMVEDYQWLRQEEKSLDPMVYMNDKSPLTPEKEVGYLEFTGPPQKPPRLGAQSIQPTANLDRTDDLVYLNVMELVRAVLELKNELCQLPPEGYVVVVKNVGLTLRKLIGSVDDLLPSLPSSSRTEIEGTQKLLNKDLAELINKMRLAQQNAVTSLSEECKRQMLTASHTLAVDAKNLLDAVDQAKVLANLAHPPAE
inactive: [1] 0.024 | [2] -0.012 | [3] 0.001 | [4] -0.012 | [5] -0.053 | [6] 0.027 | [7] 0.066 | [8] 0.067 | [9] -0.068 | [10] 0.077 | [11] 0.014 | [12] 0.073 | [13] -0.04 | [14] -0.072 | [15] -0.005 | [16] -0.039 | [17] -0.001 | [18] -0.049 | [19] 0.013 | [20] -0.022

PPOX (UniProt P50336)
Sequence of UniProt P50336 (P50336 whole entry, looked up): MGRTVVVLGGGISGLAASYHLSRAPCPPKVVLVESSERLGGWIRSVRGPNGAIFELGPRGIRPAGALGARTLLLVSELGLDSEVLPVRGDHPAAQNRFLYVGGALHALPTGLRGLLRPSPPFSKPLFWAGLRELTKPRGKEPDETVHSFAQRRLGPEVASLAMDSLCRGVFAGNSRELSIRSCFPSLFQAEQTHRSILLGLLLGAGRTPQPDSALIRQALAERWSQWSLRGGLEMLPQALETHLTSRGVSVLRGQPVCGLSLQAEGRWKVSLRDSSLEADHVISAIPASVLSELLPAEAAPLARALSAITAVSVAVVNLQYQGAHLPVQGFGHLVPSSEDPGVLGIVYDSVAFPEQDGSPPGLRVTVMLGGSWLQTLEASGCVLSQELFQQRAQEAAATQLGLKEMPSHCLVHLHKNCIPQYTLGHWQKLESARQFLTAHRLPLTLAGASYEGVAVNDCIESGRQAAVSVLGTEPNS
active: [2] 0.532
inactive: [1] -0.044 | [3] 0 | [4] -0.015 | [5] -0.04 | [6] 0.025 | [7] 0.014 | [8] 0 | [9] -0.041 | [10] -0.016 | [11] 0.067 | [12] -0.008 | [13] 0.001 | [14] 0.091 | [15] 0.301 | [16] -0.022 | [17] -0.138 | [18] 0.105 | [19] 0.006 | [20] 0.012

PICALM (UniProt Q13492)
Sequence of UniProt Q13492 (Q13492 whole entry, looked up): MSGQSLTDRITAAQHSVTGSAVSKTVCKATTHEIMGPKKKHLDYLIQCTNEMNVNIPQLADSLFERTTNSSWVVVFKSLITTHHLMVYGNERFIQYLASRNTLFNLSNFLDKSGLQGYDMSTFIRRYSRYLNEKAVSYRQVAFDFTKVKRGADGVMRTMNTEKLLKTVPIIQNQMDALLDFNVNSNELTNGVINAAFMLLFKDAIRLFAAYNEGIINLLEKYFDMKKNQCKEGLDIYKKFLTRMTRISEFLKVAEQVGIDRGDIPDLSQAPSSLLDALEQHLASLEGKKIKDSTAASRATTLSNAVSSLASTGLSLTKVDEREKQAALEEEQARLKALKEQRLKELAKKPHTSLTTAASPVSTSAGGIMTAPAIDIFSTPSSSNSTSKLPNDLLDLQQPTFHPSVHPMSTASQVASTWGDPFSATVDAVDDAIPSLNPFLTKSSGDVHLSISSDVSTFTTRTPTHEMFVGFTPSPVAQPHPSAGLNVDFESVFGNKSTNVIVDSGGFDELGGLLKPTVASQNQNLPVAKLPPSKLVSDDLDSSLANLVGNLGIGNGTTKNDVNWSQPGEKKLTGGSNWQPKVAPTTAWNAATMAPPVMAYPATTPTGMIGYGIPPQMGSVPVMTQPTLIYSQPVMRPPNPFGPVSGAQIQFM
inactive: [1] -0.019 | [2] -0.035 | [3] 0.02 | [4] -0.021 | [5] 0.01 | [6] -0.06 | [7] -0.014 | [8] -0.016 | [9] 0.001 | [10] 0.026 | [11] -0.023 | [12] 0.011 | [13] -0.025 | [14] -0.039 | [15] -0.004 | [16] -0.018 | [17] 0.004 | [18] 0.021 | [19] -0.004 | [20] -0.005

PTP4A1 (UniProt Q93096)
Sequence of UniProt Q93096 (Q93096 whole entry, looked up): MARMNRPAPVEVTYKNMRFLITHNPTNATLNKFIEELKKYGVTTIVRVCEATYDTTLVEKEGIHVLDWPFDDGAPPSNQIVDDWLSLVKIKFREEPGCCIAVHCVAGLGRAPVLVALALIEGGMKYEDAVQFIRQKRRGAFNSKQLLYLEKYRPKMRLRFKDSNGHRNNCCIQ
inactive: [1] -0.005 | [2] 0.01 | [3] 0.014 | [4] -0.001 | [5] -0.013 | [6] -0.022 | [7] -0.086 | [8] 0.05 | [9] -0.066 | [10] -0.014 | [11] 0.011 | [12] 0.027 | [13] 0.015 | [14] -0.071 | [15] -0.031 | [16] -0.113 | [17] -0.007 | [18] -0.012 | [19] -0.048 | [20] 0

PES1 (UniProt O00541)
Sequence of UniProt O00541 (O00541 whole entry, looked up): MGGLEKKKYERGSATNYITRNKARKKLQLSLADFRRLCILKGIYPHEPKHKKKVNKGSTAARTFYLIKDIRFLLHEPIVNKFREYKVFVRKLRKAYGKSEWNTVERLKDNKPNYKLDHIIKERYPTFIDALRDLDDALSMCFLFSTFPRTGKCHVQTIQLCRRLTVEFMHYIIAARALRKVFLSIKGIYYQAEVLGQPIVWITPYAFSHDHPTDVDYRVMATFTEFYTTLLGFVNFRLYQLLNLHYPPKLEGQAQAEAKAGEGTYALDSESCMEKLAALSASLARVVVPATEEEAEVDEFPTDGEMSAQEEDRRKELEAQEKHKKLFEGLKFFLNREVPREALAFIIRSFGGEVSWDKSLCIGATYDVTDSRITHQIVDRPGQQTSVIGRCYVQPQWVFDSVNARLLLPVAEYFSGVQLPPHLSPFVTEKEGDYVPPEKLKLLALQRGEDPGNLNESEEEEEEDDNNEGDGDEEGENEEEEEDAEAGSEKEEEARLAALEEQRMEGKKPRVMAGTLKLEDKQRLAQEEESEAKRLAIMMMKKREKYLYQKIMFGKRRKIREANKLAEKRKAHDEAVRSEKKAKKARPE
inactive: [1] 0 | [2] -0.071 | [3] -0.014 | [4] -0.044 | [5] -0.001 | [6] 0.001 | [7] -0.012 | [8] 0.025 | [9] -0.056 | [10] 0.037 | [11] 0.016 | [12] 0.017 | [13] 0.031 | [14] -0.03 | [15] 0.006 | [16] 0.013 | [17] -0.052 | [18] 0.012 | [19] 0.003 | [20] 0.007

PDCD10 (UniProt Q9BUL8)
Sequence of UniProt Q9BUL8 (Q9BUL8 whole entry, looked up): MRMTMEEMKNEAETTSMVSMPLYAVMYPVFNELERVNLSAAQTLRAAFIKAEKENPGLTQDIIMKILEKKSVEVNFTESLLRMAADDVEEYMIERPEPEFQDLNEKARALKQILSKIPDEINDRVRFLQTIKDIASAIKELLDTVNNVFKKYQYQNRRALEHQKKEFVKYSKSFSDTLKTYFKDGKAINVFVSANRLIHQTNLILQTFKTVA
inactive: [1] -0.029 | [2] -0.001 | [3] -0.009 | [4] -0.049 | [5] -0.028 | [6] -0.007 | [7] 0.087 | [8] 0.035 | [9] -0.025 | [10] -0.012 | [11] 0.001 | [12] 0.062 | [13] 0 | [14] -0.006 | [15] -0.008 | [16] -0.02 | [17] 0.016 | [18] 0.021 | [19] -0.02 | [20] -0.02

PCBP3 (UniProt P57721)
Sequence of UniProt P57721 (P57721 whole entry, looked up): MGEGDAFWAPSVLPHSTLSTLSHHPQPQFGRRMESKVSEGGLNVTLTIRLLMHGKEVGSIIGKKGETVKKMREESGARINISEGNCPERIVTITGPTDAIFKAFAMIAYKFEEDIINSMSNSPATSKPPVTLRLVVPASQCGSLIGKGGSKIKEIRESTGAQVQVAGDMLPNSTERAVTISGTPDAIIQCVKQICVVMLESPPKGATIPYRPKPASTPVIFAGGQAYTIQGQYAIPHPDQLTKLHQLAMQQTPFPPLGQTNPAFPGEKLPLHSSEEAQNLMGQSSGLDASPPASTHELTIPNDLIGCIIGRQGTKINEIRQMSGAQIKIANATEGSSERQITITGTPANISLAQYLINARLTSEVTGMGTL
inactive: [1] 0.005 | [2] 0.028 | [3] 0.021 | [4] -0.031 | [5] 0.02 | [6] 0.02 | [7] 0.029 | [8] -0.003 | [9] 0.021 | [10] -0.005 | [11] -0.026 | [12] -0.007 | [13] -0.005 | [14] -0.021 | [15] 0 | [16] -0.04 | [17] -0.006 | [18] 0.053 | [19] -0.02 | [20] -0.028

POLR2G (UniProt P62487)
inactive: [1] 0.02 | [2] 0.012 | [3] 0.044 | [4] -0.005 | [5] 0.029 | [6] 0.022 | [7] 0.036 | [8] -0.002 | [9] 0.02 | [10] 0.03 | [11] -0.01 | [12] -0.001 | [13] 0.027 | [14] -0.017 | [15] -0.028 | [16] -0.015 | [17] 0.02 | [18] 0.029 | [19] -0.008 | [20] -0.01

POLD1 (UniProt P28340)
inactive: [1] 0.016 | [2] -0.05 | [3] 0.013 | [4] 0.008 | [5] -0.008 | [6] 0.015 | [7] -0.029 | [8] -0.006 | [9] 0.007 | [10] -0.01 | [11] -0.003 | [12] 0.014 | [13] 0.035 | [14] 0.018 | [15] 0 | [16] 0.005 | [17] -0.012 | [18] 0.005 | [19] 0.02 | [20] -0.032

PTPN2 (UniProt P17706)
Sequence of UniProt P17706 (P17706 whole entry, looked up): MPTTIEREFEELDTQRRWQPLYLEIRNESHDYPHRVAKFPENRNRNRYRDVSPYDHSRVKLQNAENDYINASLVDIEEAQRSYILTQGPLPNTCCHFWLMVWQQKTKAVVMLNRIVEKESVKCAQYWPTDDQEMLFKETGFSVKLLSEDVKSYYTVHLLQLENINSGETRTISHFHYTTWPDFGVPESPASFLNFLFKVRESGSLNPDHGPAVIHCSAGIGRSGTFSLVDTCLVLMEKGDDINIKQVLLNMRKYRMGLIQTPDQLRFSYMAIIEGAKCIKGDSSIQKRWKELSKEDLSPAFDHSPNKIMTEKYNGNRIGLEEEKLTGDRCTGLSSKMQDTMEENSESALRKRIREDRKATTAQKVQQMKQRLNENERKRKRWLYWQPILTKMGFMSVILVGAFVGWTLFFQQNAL
inactive: [1] 0.028 | [2] 0.119 | [3] -0.005 | [4] 0.006 | [5] 0.019 | [6] -0.045 | [7] -0.033 | [8] 0 | [9] 0.046 | [10] -0.017 | [11] 0.016 | [12] -0.014 | [13] 0.014 | [14] -0.001 | [15] -0.029 | [16] -0.035 | [17] 0.045 | [18] -0.005 | [19] 0.017 | [20] 0.007

PYURF (UniProt Q96I23)
Sequence of UniProt Q96I23 (Q96I23 whole entry, looked up): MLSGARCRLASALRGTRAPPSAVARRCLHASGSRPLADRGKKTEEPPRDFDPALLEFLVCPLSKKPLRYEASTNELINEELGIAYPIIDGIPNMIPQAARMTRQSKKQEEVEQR
inactive: [1] -0.019 | [2] 0.113 | [3] 0.117 | [4] 0.056 | [5] 0.087 | [6] -0.09 | [7] -0.108 | [8] 0.035 | [9] 0.07 | [10] -0.086 | [11] 0.189 | [12] -0.026 | [13] -0.005 | [14] 0.079 | [15] 0.016 | [16] 0.058 | [17] -0.05 | [18] 0.084 | [19] 0.012 | [20] -0.026

PHLDB1 (UniProt Q86UU1)
inactive: [1] 0.01 | [2] -0.044 | [3] 0.032 | [4] -0.081 | [5] -0.031 | [6] 0.101 | [7] -0.158 | [8] -0.032 | [9] 0.068 | [10] -0.044 | [11] 0.05 | [12] 0.049 | [13] -0.094 | [14] 0.096 | [15] -0.021 | [16] 0.004 | [17] -0.009 | [18] 0.114 | [19] -0.001 | [20] 0.156
